This note sets out measurements from the supplement of paper PMC3334620.

Over roughly 33,000 sequences, “E-score (-0.5 to 0.5)” has its median near -0.016; the highest 2% begin near 0.3. Only a selection was taken, and the highest values are over-represented in it overall.

This test deals with T1, Yer184c (UniProt P39961).
T1 sequence: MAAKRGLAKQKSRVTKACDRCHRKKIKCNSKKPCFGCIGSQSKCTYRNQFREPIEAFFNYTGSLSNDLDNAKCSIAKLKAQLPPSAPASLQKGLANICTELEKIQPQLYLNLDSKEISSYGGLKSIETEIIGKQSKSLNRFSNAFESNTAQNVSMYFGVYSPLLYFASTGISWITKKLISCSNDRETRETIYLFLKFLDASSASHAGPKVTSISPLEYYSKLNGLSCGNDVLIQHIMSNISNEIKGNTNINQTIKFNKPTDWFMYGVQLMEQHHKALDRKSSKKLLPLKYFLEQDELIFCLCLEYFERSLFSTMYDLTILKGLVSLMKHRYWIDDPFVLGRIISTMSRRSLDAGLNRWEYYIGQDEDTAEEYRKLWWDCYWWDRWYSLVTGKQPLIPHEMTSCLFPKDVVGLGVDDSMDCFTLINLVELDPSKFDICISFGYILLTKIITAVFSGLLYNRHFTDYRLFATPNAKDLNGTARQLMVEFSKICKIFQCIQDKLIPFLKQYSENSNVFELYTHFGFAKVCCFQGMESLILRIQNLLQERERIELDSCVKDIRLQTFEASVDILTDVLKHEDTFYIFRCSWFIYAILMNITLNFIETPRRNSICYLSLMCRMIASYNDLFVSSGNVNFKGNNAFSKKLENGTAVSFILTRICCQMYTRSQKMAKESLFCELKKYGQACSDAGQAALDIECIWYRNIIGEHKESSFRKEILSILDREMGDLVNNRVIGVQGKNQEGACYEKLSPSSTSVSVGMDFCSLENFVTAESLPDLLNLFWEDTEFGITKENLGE
Kind of test: PBM E-score (8-mer binding enrichment) (E-score (-0.5 to 0.5)); higher = stronger / more preferred TF binding. The following applies: protein concentration: 100 nM; construct: GST-full length. The method in brief:
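Universal all-10-mer Agilent arrays, fresh or stripped once, were converted to double-stranded form by primer extension. GST-tagged yeast transcription factors from PURExpress in vitro transcription/translation, full-length or DNA-binding domain only, were applied at about 100-200 nM and detected with fluorescent anti-GST. After masliner normalisation, the Universal PBM Analysis Suite scored each ungapped eight-base word together with its reverse complement by E-score.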
In the case of CCCATGAC, the “PBM E-score” value was -0.117.

Regarding ACGCCAAT, the “PBM E-score” value was -0.0124. On to GACCTAAA, for which the “PBM E-score” value is 0.0912. For ACGGATTG, the “PBM E-score” value is 0.161. Regarding CTTATAAA, the “PBM E-score” value is 0.174. As for CACTTCTA, the figure is -0.133; as for AACCAACG, -0.0237; as for TATCGGAA, 0.351. As for CGCTTTAC, the figure is -0.137; as for GCGGAGTA, 0.0105. CCGGACCA: the “PBM E-score” value was determined as 0.297. As to TCGGATAA, the “PBM E-score” value was determined as 0.379.

On to AGTGTGCA, for which the “PBM E-score” value is -0.0513.

Consider AGTCTCAG, for which the “PBM E-score” value turned out to be -0.104. In the case of GGTCTTGA, the “PBM E-score” value worked out at -0.0168. Consider AGCTGGAC, for which the “PBM E-score” value is -0.0983. Regarding CCGAACCC, the “PBM E-score” value is 0.0527. Take AGTTTTAA: the “PBM E-score” value turned out to be 0.159. For the sequence AAACCCGA, the “PBM E-score” value is 0.215. For CCTCAGCG, the “PBM E-score” value was 0.0964. On to ATGGAGAG, for which the “PBM E-score” value was found to be -0.0917.

As to TACGGCAA, the “PBM E-score” value is 0.158. In the case of AGTCGGAC, the “PBM E-score” value was 0.0344. Turning to ACGCGGCC, the “PBM E-score” value is -0.0466.

With TCCCGAGA, the “PBM E-score” value stood at 0.305. For the sequence AAGCCGAC, the “PBM E-score” value worked out at 0.13. Take CGGCATTA: the “PBM E-score” value amounted to 0.416. On to CACCAGGC, for which the “PBM E-score” value is -0.103.

As for ACAGCGGA, the “PBM E-score” value was determined as 0.0362. In the case of ATTTCCCA, the “PBM E-score” value worked out at 0.107.

Take CACCGGAC: the “PBM E-score” value was 0.268. For the sequence AGCCGTAT, the “PBM E-score” value amounted to 0.214. For the sequence GAAATTAA, the “PBM E-score” value came out at 0.337. For the sequence CGCGCCGA, the “PBM E-score” value came to 0.256.

For the sequence CTTCCAAA, the “PBM E-score” value is 0.0435. As for CAAACGGA, the figure is 0.267; as for GTCAACGA, -0.0301. To ATTCGCCG belongs 0.334; to AATCTAAT, 0.0331; to CCGGACAG, 0.324. On to ACCCCACC, for which the “PBM E-score” value stood at 0.0874. ATTTCCCC: the “PBM E-score” value came to -0.166.

In the case of CTTGTCTC, the “PBM E-score” value turned out to be 0.0611. With CGGCAAGA, the “PBM E-score” value came to 0.317.

As to GTCCGAGA, the “PBM E-score” value came to 0.333. As for GTTATAAA, the figure is 0.0949; as for GTCCGTTA, 0.207; as for AGCCGGCT, 0.36. Regarding CTTCGGCA, the “PBM E-score” value is 0.333. For GTTCCACA, the “PBM E-score” value is -0.0536.

Consider CCTTGCCG, for which the “PBM E-score” value worked out at 0.124.

Take GAGCCGGC: the “PBM E-score” value was determined as 0.406.

ATCCGCAG: the “PBM E-score” value is 0.123. As to AACGCCGT, the “PBM E-score” value is 0.119. AAATTATA: the “PBM E-score” value was 0.205.

For AAACGGAG, the “PBM E-score” value is 0.152.

Regarding CAACTCCG, the “PBM E-score” value amounted to 0.197.

Take AAATCCGC: the “PBM E-score” value came to -0.00733. Take GTCAAGAA: the “PBM E-score” value worked out at 0.0525. AAGCACCA: the “PBM E-score” value is -0.224. For the sequence ACCGGAGA, the “PBM E-score” value came to 0.33. As for CGTTCGGA, the figure is 0.342; as for AGATCTAA, 0.0189. With ACGGCACG, the “PBM E-score” value amounted to 0.194.

Take CAACTTTC: the “PBM E-score” value amounted to 0.0846. For AGAGTAAC, the “PBM E-score” value was 0.0419. On to CGGATGAA, for which the “PBM E-score” value was 0.351. As for ACTGCCGA, the “PBM E-score” value is 0.262. For the sequence AGAATGCT, the “PBM E-score” value was -0.168. CTACGCAA: the “PBM E-score” value was found to be -0.00413.

In the case of GCCCGAAC, the “PBM E-score” value came out at 0.0908. Take AATAATAA: the “PBM E-score” value was 0.285. Turning to CCATCCGA, the “PBM E-score” value was determined as 0.0749. On to CTCTAGTC, for which the “PBM E-score” value is -0.244. On to ACATACTC, for which the “PBM E-score” value was 0.0395.

Consider CTCTTCAA, for which the “PBM E-score” value worked out at -0.129.

Regarding CGGAAAAC, the “PBM E-score” value worked out at 0.349. ACTCCGAA: the “PBM E-score” value worked out at 0.241.

On to TCGAGAAA, for which the “PBM E-score” value worked out at 0.0245. With GCGGCCGA, the “PBM E-score” value is 0.242. Turning to ACTCGGCA, the “PBM E-score” value is 0.299. For CGTATTGC, the “PBM E-score” value turned out to be 0.0559. With AAGCGACA, the “PBM E-score” value is -0.0772. Regarding CATACCAC, the “PBM E-score” value was 0.0462. Turning to CATTCCGC, the “PBM E-score” value was -0.0761. For the sequence AGTTTCCC, the “PBM E-score” value amounted to -0.0163.

AATGTTCT: the “PBM E-score” value was found to be 0.0086. In the case of AAGGCCGG, the “PBM E-score” value was 0.318. For AATGCCTA, the “PBM E-score” value is -0.0279.

For the sequence ATTTCCAC, the “PBM E-score” value came out at 0.067. As for GCGGATTA, the “PBM E-score” value stood at 0.0175. On to CGCCGAGA, for which the “PBM E-score” value was 0.346. For the sequence GATTCGAC, the “PBM E-score” value is -0.112.

As to CCGTGCGA, the “PBM E-score” value turned out to be 0.166.
